# Screening data as filed in PubChem.
# NS1 inh = blocks influenza NS1 protein function; Potency, µM (titrated, usually from 46.1 µM), inactives show at the highest dose activity, positive = more growth; actives 0.4% (n = 270,000); calls by dose curve; also: potency is read from the fitted curve at half-maximal effect; actives are rising curves; nearly all actives have a fitted effect of over 50% in size
#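 A cell-based growth assay was used: compounds that relieve NS1-induced slow growth of budding yeast raise OD600. Assay medium was yeast nitrogen base with ammonium sulphate and -URA supplement, pH 6.0, with 2% galactose.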
# Cruzain inh noDet = cruzain (T. cruzi) inhibition without detergent. actives 2.3% (n = 200,000). Potency, µM, inactives show max response, negative = inhibition, actives largely listed as inhibitors. purified cruzain, Z-FR-AMC fluorescence, no detergent;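 also: potency is read from the fitted curve at half-maximal effect; plate controls were enzyme without inhibitor for no effect and buffer without enzyme for full effect; nearly all actives have a fitted effect of over 40% in size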
# Target sequence (P25779 123-467 limits assumed): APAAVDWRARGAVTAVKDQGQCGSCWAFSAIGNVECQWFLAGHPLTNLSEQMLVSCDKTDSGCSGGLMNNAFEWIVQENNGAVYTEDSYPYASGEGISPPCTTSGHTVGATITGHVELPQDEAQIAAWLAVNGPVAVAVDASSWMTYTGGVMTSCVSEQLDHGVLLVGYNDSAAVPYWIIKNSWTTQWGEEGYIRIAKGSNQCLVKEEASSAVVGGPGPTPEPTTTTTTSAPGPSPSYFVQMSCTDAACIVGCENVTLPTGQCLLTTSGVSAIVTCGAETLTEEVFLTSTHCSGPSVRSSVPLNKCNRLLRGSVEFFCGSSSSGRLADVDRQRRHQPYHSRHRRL
#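 Detergent-free condition (0.00005% Triton X-100) in acetate buffer pH 5.5 with DTT. 1.5 nM enzyme and compound were pre-mixed 15 min, then 2 uM Z-FR-AMC substrate added; reaction progress from fluorescence change between first and third reads (60 s).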
# Cruzain inh Det = cruzain (T. cruzi) inhibition with detergent. P25779. purified cruzain, Z-FR-AMC fluorescence, 0.01% Triton. Potency, µM, for inactives: max response, negative = inhibition, usual class: inhibitors. actives 0.43% (n = 200,000). AID 1478;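 also: potency is read from the fitted curve at half-maximal effect; plate controls were neutral wells for no effect and buffer without enzyme for full effect; nearly all actives have a fitted effect of over 40% in size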
#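 Z-FR-AMC hydrolysis (2 uM substrate) by cruzain (1.5 nM) monitored kinetically at ex 360/em 450 nm after 15 min room-temperature compound exposure; 0.01% Triton X-100, pH 5.5, 5 mM DTT.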
# Flu NS1 inh = validation of influenza NS1 protein function inhibitors; influenza NS1 function cell assay, 15-point titration; activity change, negative = inhibition, % at 32.9 µM; shares compounds with NS1 inh; 1,400 tested, under 10 active; AID 492980; calls by dose curve; also: 0% is about no effect
# PR8 titer = reduces influenza A/PR/8/34 replication in MDCK cells. shares compounds with NS1 inh. MDCK infected influenza A/PR/8/34, virus titer TCID50; stronger effect = lower value. virus titer (log TCID50), log10 TCID50 at 5 µM. actives 30% (n = 95). AID 504647; call rule not given here
# Numbers without * were called inactive; ? = inconclusive; . = no result given. Only a selection was taken, and hits are over-represented in it overall. Unless noted, calls follow the shape of the dose curve; as a rule, active = well fitted curve in the direction sought with a large enough effect; inconclusive = small, poorly fitted or top-dose-only effect, or another doubt; inactive = no such curve, though single readings can be large; an effect the other way counts as inactive or inconclusive.
SMILES,NS1 inh,Cruzain inh noDet,Cruzain inh Det,Flu NS1 inh,others
CCCC(=O)Nc1ccc(NC(=O)c2cc3ccccc3o2)c(OC)c1,20%,.,.,.,
N#CC1=C(N)OC2=C(CC/C2=C\c2ccccc2)C1c1ccccc1 (stereo unspecified),0.89µM*,?,-3%,?,
CC1=NN(c2ccccc2)C(=O)/C1=C\c1c(C)[nH]n(-c2ccccc2)c1=O,5%,2%,1%,.,
CC(=O)N1CCc2cc(S(=O)(=O)NC(C(=O)Nc3ccc4c(c3)OCCO4)C(C)C)ccc21 (stereo unspecified),16%,13%,-3%,.,
O=C(NCc1ccc(Cl)cc1)C1CCCN(c2nc3ccccc3n3cccc23)C1 (stereo unspecified),.,-10%,1%,.,
CCC(C)(C)n1nnnc1C(c1cc2cc(OC)c(OC)cc2[nH]c1=O)N1CCc2ccccc21 (stereo unspecified),14µM*,?,-10%,?,
CCOC(=O)CNC(=O)O[C@@H]1C(=O)c2cc(OC)ccc2O[C@H]1c1cccc(OC)c1,.,0%,3%,.,
CC1CCN(C(=O)COC(=O)c2cc3ccccc3cc2O)CC1,-68%,-6%,-5%,.,
CC(=O)c1ccc(NC(=O)/C(C#N)=C/c2ccncc2)cc1,3%,.,.,.,
CCOc1ccc(NCc2cccn2-c2nnc(N3CCC(C(=O)NC(C)c4ccccc4)CC3)s2)cc1 (stereo unspecified),.,9%,-3%,.,
Cc1ccccc1CNC(=O)C1CCCN(c2cnccn2)C1 (stereo unspecified),0%,.,.,.,
CCC1CCCN1Cn1cnc2c([nH]c3ccc(C)cc32)c1=O (stereo unspecified),?,-2%,-12%,-23,
O=C(Cn1c(=O)n(CC2CCCO2)c(=O)c2ccccc21)Nc1cccc(Cl)c1 (stereo unspecified),.,-5%,-3%,.,
CCOC(=O)c1c(NC(=O)c2cc(-c3ccc(Cl)s3)nc3ccccc23)sc(C(N)=O)c1C,-2%,-7%,1%,.,
CCN(CC)c1nc2n(c(=O)n1)CCO2,-4%,4%,5%,.,
CSCC[C@H](NC(=O)[C@H](Cc1ccccc1)n1c(=O)[nH]c2ccccc2c1=O)C(=O)N1CCC[C@@H]1C(=O)O,-3%,.,.,.,
Cc1cccc(NC(=S)/N=C(\N)Nc2nc(C)c3ccccc3n2)c1,10µM*,?,-7%,-37,
Cc1ccc2nc(NNC(=O)c3ccc(S(=O)(=O)N4CCc5ccccc5C4)cc3)sc2c1,10µM*,25µM*,4%,?,
O=C(Nc1cccc(S(=O)(=O)N2CCOCC2)c1)c1ccc2ccccc2n1,4%,.,.,.,
COc1ccc(N(C)S(=O)(=O)c2cccc(C(=O)OC(C(=O)Nc3cc(C)cc(C)c3)c3ccccc3)c2)cc1 (stereo unspecified),8.9µM*,10µM*,3%,26,
COc1ccc(-c2noc(CC(=O)Nc3ccc(C)c(F)c3)n2)cc1,.,-23%,-2%,.,
CN(CC(=O)Nc1sccc1C#N)C1CCCCC1,7.9µM*,-21%,-6%,-14,
COc1cc(Cl)c(C)cc1NC(=O)CCNC(=O)c1ccco1,1%,.,.,.,
CCN(C(=O)COC(=O)c1[nH]c(C)c(C(C)=O)c1C)C1CCS(=O)(=O)C1 (stereo unspecified),3%,0%,5%,.,
COC(=O)c1ccc(Cn2nnc3c(=O)[nH]c(C4CCCN(S(=O)(=O)c5ccc(C)cc5)C4)nc32)cc1 (stereo unspecified),18%,.,.,.,
SMILES,NS1 inh,Cruzain inh noDet,Cruzain inh Det,Flu NS1 inh,others
Cc1nc2ccc(-c3nc4ccccc4[nH]3)cc2[nH]1,?,.,.,-6,
O=C(C[n+]1cc(-c2ccccc2)n2c1CCC2)Nc1nc(-c2ccccc2)cs1,2%,-20%,-10%,.,
COc1ccc(C(C(=O)NCc2ccccc2)N(Cc2ccc3c(c2)OCO3)C(=O)c2cnccn2)cc1 (stereo unspecified),-1%,23%,-5%,.,
Nc1ccc(N2CCN(c3ccc(F)cc3)CC2)cc1,9%,.,.,.,
Cc1ccc(/C=N/NC(=O)Cc2cccn2C)s1,2.8µM*,11%,-9%,11,
Cc1ccc(CCNC(=O)c2nn(C)c3c2CSc2ccccc2-3)cc1,.,-9%,-4%,.,
O=C(O)CCC(=O)N1CCc2cc(S(=O)(=O)NC3CCCc4ccccc43)ccc21 (stereo unspecified),3.5µM*,?,0%,20,
O=C(C1CCCO1)N1CCN(S(=O)(=O)c2cccc3nsnc23)CC1 (stereo unspecified),-14%,-1%,3%,.,
Cc1ccc(C(=O)Nc2ccccc2C(=O)NCc2ccco2)cc1S(=O)(=O)N1CCCCC1,10µM*,?,-24%,-11,
CC1=Nn2c(nnc2-c2cc(-c3ccccc3)n[nH]2)SC1,4%,6%,0%,.,
O=C(CCOc1ccccc1)OCC(=O)c1cc2ccccc2o1,-52%,-20%,-12%,.,
Cc1nn(-c2ccccc2)c2c1C(c1ccc([N+](=O)[O-])cc1)N1C(=N2)C(=O)Nc2ccccc21 (stereo unspecified),10µM*,-9%,-10%,7,
Nc1nonc1-n1nnc(C(=O)N/N=C/c2ccco2)c1CSc1ccccc1,?,.,.,8,
N#C/C(=C/c1ccc(N2CCCCC2)o1)C(=O)Nc1ccc2ccccc2c1,11µM*,?,-6%,2,
CCOc1ccc(C2Nc3cccc4cccc(c34)N2)cc1OC,12%,-9%,-14%,.,
Fc1ccc(Nc2ncnc3onc(-c4cccc(Cl)c4)c23)c(F)c1,.,10%,-1%,.,
C#CCOc1c(Cl)cc(C2C3=C(CCCC3=O)N(CC(=O)O)C3=C2C(=O)CCC3)cc1OC,7%,.,.,.,
CC1CCC(C(C)C)[C@H](OC(=O)c2ccccc2)C1 (stereo partly specified),.,-4%,5%,.,
CCSc1nnc(NC(=O)c2c(-c3ccccc3Cl)noc2C)s1,?,0%,-5%,.,
CC(C)[C@H](NC(=O)c1ccccc1)C(=O)OCc1nc2scc(-c3ccccc3)c2c(=O)[nH]1,25%,?,-6%,.,
COc1ccc(NC(=O)c2cc([N+](=O)[O-])ccc2N2CCCCC2)cc1,3%,.,.,.,
CCOc1ccc(NS(=O)(=O)c2ccc3[nH]cc(C(=O)NCCc4ccccc4)c(=O)c3c2)cc1,.,14%,-2%,.,
CC(C)(C)c1ccc(OCC(=O)NCCN2CCCC2)cc1,9%,4%,2%,.,
COc1ccccc1Nc1nn2c(=O)c3ccc(C(=O)N4CCC(C)CC4)cc3nc2s1,?,?,-14%,?,
O=C(Cn1cnc2c(oc3ccccc32)c1=O)NCCc1ccccc1,5µM*,.,.,-13,
SMILES,NS1 inh,Cruzain inh noDet,Cruzain inh Det,Flu NS1 inh,others
O=C(Cn1ncc2c1-c1ccccc1OC2)Nc1ccc(S(=O)(=O)N2CCCCC2)cc1,1%,-28%,1%,.,
COc1ccc(NC(=O)C2CCN(C(=O)c3sc4nc[nH]c(=O)c4c3C)CC2)c(OC)c1,.,-8%,0%,.,
CS(=O)(=O)N(CC(=O)O)c1ccc2c(c1)OCO2,-2%,6%,1%,.,
Cc1ccc(NS(=O)(=O)c2cc(C(N)=O)ccc2C)cc1,9%,5%,3%,.,
Cc1nn(-c2cc(N3CCOCC3)ccc2N)c(=O)c2ccccc12,14µM*,-18%,0%,13,
CC(C)C[C@H](NC(=O)OC(C)(C)C)c1nnc(SCc2ccccc2)o1,-6%,12%,-2%,.,
